Source: PubChem (Broad Institute)
Rows were chosen to be rich in hits. Some 6.7% of all compounds tested hit in one or more screens of this group.
T cruzi growth-1 – blocks T. cruzi growth in NIH3T3 culture. T. cruzi beta-gal in NIH3T3, GalScreen luminescence, 90 h. inhibition, % at 8.34 µM. hit rate 5.9% among 77,000. AID 624255;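 active = mean inhibition above about 93%, with at least 55% of replicates each passing it, limit read from the data, passing the limit was not always enough; inconclusive = only one of those two conditions holds; inactive = neither condition holds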
C diff growth – blocks growth of Clostridium difficile; Clostridium difficile clinical isolate growth, OD600, 24 h; active compounds read low; growth activity, negative = inhibition, % at 16 µg/mL (by protocol); hit rate 0.25% among 86,000;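 active = mean growth activity at or below -80% and every replicate also at or below -80%; inconclusive = mean at or below -80% but some replicate above -80%; inactive = mean growth activity above -80%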
Pf Dd2 growth – P. falciparum Dd2 growth inhibition; SYBR Green, 72 h; active compounds read low; activity change, % at 10 µM; hit rate 2.3% among 94,000; AID 1159554; in the data active = activity change below about -80%; inconclusive = no clear call, values can overlap the other calls
T cruzi growth-2 – Trypanosoma cruzi proliferation inhibition. shares compounds with T cruzi growth-1. T. cruzi beta-gal in NIH3T3, GalScreen luminescence, 90 h. inhibition, % at 8.35 µM. hit rate 72% among 5,600;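 active = mean replicate inhibition above about 95% and at least 55% of replicates individually reaching it, limit read from the data; inconclusive = only one of the two criteria is met; inactive = neither criterion is met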
T cruzi growth-3 – blocks T. cruzi growth in NIH3T3 host cells; inhibition, % at 2.09 µM; shares compounds with T cruzi growth-1; hit rate 21% among 5,600; AID 651740; T. cruzi beta-gal in NIH3T3, GalScreen luminescence, 90 h;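 active = mean inhibition above about 95%, with at least 55% of replicates also reaching it, limit read from the data; inconclusive = meets just one of the two conditions; inactive = meets neither condition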
NIH3T3 tox – cytotoxicity in mouse NIH/3T3 fibroblasts; hit rate 14% among 5,600; cytotoxicity (signal decrease), % at 8.35 µM; NIH/3T3 viability, CellTiter-Glo ATP luminescence, 90 h; shares compounds with T cruzi growth-1;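 active = mean signal decrease across replicates above about 35% based on untreated-well scatter, with enough replicates individually passing, limit read from the data; inconclusive = no rule stated though some were filed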
3T3 cytotox 2 – cytotoxicity in mouse NIH/3T3 fibroblasts. shares compounds with T cruzi growth-1. NIH/3T3 viability, CellTiter-Glo ATP luminescence, 90 h. inhibition, % at 24.9 µM. hit rate 56% among 5,600. AID 651744;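 active = mean loss of cell viability signal at or above a set limit, and enough replicates individually reaching it; inconclusive = meets only the mean limit or only the replicate share; inactive = meets neither condition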
Each line names hits and unclear results; the compound was inactive in the other large screens (follow-up assays come after a bar, where shown).

COc1ccc(-c2cn(CC[C@H]3CC[C@@H](NS(=O)(=O)c4ccccc4C)[C@@H](CO)O3)nn2)cc1	T cruzi growth-1 106.8 | T cruzi growth-2 103.3 | T cruzi growth-3 inactive | NIH3T3 tox inactive | 3T3 cytotox 2 inactive
O=C(C[C@@H]1CC[C@H]2[C@@H](COC[C@@H](O)CN2Cc2nccs2)O1)NCc1ccc(F)cc1	none
COc1ccc(C#Cc2ccc3c(c2)O[C@@H](CN(C)C(=O)Nc2cccc(OC)c2)[C@@H](C)CN([C@@H](C)CO)S3(=O)=O)cc1	T cruzi growth-1 inconclusive, Pf Dd2 growth -90 (no result: C diff growth) | T cruzi growth-2 105 | T cruzi growth-3 108 | NIH3T3 tox 37 | 3T3 cytotox 2 34
O=C(Nc1ccc(F)cc1)Nc1ccc2c(c1)[C@H]1C[C@@H](CC(=O)N3CCCCC3)O[C@@H](CO)[C@H]1O2	T cruzi growth-1 111 | T cruzi growth-2 inactive | T cruzi growth-3 inactive | NIH3T3 tox inactive | 3T3 cytotox 2 inactive
COc1ccc(C#Cc2ccc3c(c2)[C@@H]2[C@@H](CCN2C(=O)c2cnccn2)[C@@H](CO)N3)cc1	none
COc1ccccc1C#Cc1cnc2c(c1)C(=O)N([C@@H](C)CO)C[C@@H](C)[C@@H](CN(C)C(C)=O)O2	none
CC(=O)N(C)C[C@H]1Oc2ncc(-c3cccc(C#N)c3)cc2C(=O)N([C@@H](C)CO)C[C@H]1C	none
CC(C)NC(=O)N(C)C[C@H]1OCCCC[C@@H](C)Oc2ccc(NC(=O)Nc3ccc(F)cc3)cc2C(=O)N([C@@H](C)CO)C[C@H]1C	none
C[C@@H]1CN([C@@H](C)CO)C(=O)c2cccc(N(C)C)c2O[C@@H]1CN(C)Cc1ccc(C(F)(F)F)cc1	T cruzi growth-1 104 | T cruzi growth-2 inactive | T cruzi growth-3 inactive | NIH3T3 tox inactive | 3T3 cytotox 2 inconclusive
C[C@@H]1CCCCO[C@@H](CN(C)S(=O)(=O)c2cccs2)[C@H](C)CN([C@@H](C)CO)C(=O)c2cc(NS(=O)(=O)c3ccc(Cl)cc3)ccc2O1	T cruzi growth-1 96 | T cruzi growth-2 98 | T cruzi growth-3 inactive | NIH3T3 tox inactive | 3T3 cytotox 2 inactive
CCCN(C)C[C@@H]1OCCCC[C@H](C)Oc2ccc(NC(=O)C3CCCCC3)cc2C(=O)N([C@@H](C)CO)C[C@@H]1C	T cruzi growth-1 111.5, Pf Dd2 growth -82.8 | T cruzi growth-2 95.7 | T cruzi growth-3 inactive | NIH3T3 tox inactive | 3T3 cytotox 2 inactive
C[C@@H]1CN([C@@H](C)CO)C(=O)c2cccc(NC(=O)c3cnccn3)c2O[C@H]1CN(C)Cc1ccc(C(=O)Nc2ccccc2N)cc1	T cruzi growth-1 112, Pf Dd2 growth -93 | T cruzi growth-2 107 | T cruzi growth-3 inactive | NIH3T3 tox inactive | 3T3 cytotox 2 42
C[C@@H]1CN([C@@H](C)CO)S(=O)(=O)c2ccc(-c3ccc(F)cc3)cc2O[C@H]1CN(C)C(=O)C1CCC1	none (no result: C diff growth)
C[C@@H]1CN([C@H](C)CO)C(=O)c2c(c3ccccc3n2C)-c2ccccc2CO[C@@H]1CN(C)C(=O)C1CC1	none
C[C@@H]1CN([C@@H](C)CO)C(=O)Cc2cc(NC(=O)Nc3ccccc3)ccc2O[C@@H]1CN(C)Cc1ccncc1	none (no result: C diff growth)
OC[C@H]1[C@@H](c2ccc(C#Cc3ccccc3)cc2)[C@H]2CN(Cc3cncnc3)CCCCN21	none
CO[C@@H]1CN(C)C(=O)c2ccc(NC(=O)NC3CCCCC3)cc2OC[C@@H](C)N(CC2CC2)C[C@H]1C	none (no result: T cruzi growth-1, C diff growth)
CCCNC(=O)[C@@H]1[C@@H](CO)[C@@H]2Cn3c(ccc(/C=C/c4ccccc4)c3=O)[C@H]1N2C(=O)c1cccnc1	none
C[C@@H]1CCCCO[C@@H](CN(C)S(=O)(=O)c2cn(C)cn2)[C@@H](C)CN([C@@H](C)CO)C(=O)c2cc(NS(=O)(=O)c3ccc(Cl)cc3)ccc2O1	none
COc1ccc2c3c(n(C)c2c1)[C@@H](CO)N(C)CC31CCN(S(C)(=O)=O)CC1	none (no result: T cruzi growth-1)
C[C@@H]1CCCCO[C@H](CN(C)S(=O)(=O)c2ccc(F)cc2)[C@@H](C)CN([C@@H](C)CO)C(=O)c2cc(NS(=O)(=O)c3ccc(Cl)cc3)ccc2O1	T cruzi growth-1 97 | T cruzi growth-2 105 | T cruzi growth-3 111 | NIH3T3 tox inactive | 3T3 cytotox 2 inactive
O=C(C[C@@H]1CC[C@H](NC(=O)Nc2ccccc2F)[C@H](CO)O1)NCc1ccc(F)cc1	none (no result: T cruzi growth-1)
C[C@@H]1CCCCO[C@@H](CN(C)S(=O)(=O)c2ccc(F)cc2)[C@@H](C)CN([C@H](C)CO)C(=O)c2cc(NC(=O)C3CCCCC3)ccc2O1	none
CCCC#Cc1ccc([C@H]2[C@@H](CO)N(C(=O)C3CCOCC3)[C@H]2C#N)cc1	none
CS(=O)(=O)N1CCCCN2[C@H](C1)[C@H](c1ccc(C#Cc3ccccn3)cc1)[C@@H]2CO	T cruzi growth-1 112.5 | T cruzi growth-2 96.3 | T cruzi growth-3 inactive | NIH3T3 tox inactive | 3T3 cytotox 2 inactive
COc1ccccc1CN1[C@@H]2CNC[C@H]1C2c1ccc(-c2cccnc2)cc1 (stereo partly specified)	none (no result: T cruzi growth-1)
CN1[C@@H]2c3ccc(-c4ccc(F)cc4)c(=O)n3C[C@@H]2[C@@H](CO)[C@@H]1C(=O)Nc1ccccc1	T cruzi growth-1 active (no result: Pf Dd2 growth) | T cruzi growth-2 inactive | T cruzi growth-3 inactive | NIH3T3 tox inactive | 3T3 cytotox 2 inactive
C[C@@H]1CN([C@H](C)CO)C(=O)Cc2cc(NC(=O)NC3CCCCC3)ccc2O[C@@H]1CN(C)S(=O)(=O)c1ccccc1	none
O=C(Cc1ccncc1)N1CC[C@@H]2[C@H](CO)Nc3ccc(-c4ccccc4F)cc3[C@@H]21	T cruzi growth-1 112.4 | T cruzi growth-2 106.5 | T cruzi growth-3 inactive | NIH3T3 tox inactive | 3T3 cytotox 2 inconclusive
COc1ccc2c3c(n(C)c2c1)[C@H](CO)N(C(=O)Nc1ccc(F)cc1)CC31CN(Cc2cccc(F)c2)C1	none (no result: T cruzi growth-1)
C[C@@H]1CN([C@H](C)CO)C(=O)c2cccc(NC(=O)c3cnccn3)c2O[C@@H]1CN(C)Cc1ccc(C(=O)O)cc1	none
COCC#Cc1ccc2c(c1)O[C@@H](CN(C)Cc1ccc(F)cc1)[C@@H](C)CN([C@H](C)CO)S2(=O)=O	none
OC[C@@H]1[C@H](c2ccc(-c3cccc(F)c3)cc2)[C@@H]2CN(Cc3cncnc3)CCCCN12	T cruzi growth-1 123 | T cruzi growth-2 102 | T cruzi growth-3 inactive | NIH3T3 tox inactive | 3T3 cytotox 2 inactive
COc1ccc(-c2ccc([C@H]3[C@H]4CN(C(=O)c5ccc(F)cc5)CCCCN4[C@H]3CO)cc2)cc1	none
CC(C)NC(=O)Nc1ccc2c(c1)C(=O)N([C@@H](C)CO)C[C@H](C)[C@H](CN(C)C(=O)Nc1ccccc1)OCCCC[C@H](C)O2	T cruzi growth-1 100 | T cruzi growth-2 inactive | T cruzi growth-3 inactive | NIH3T3 tox inactive | 3T3 cytotox 2 inactive
